Measured values as given in PubChem BioAssay AID1159580 (chemical genetic matrix, 2015).
Several values for one entry are separate records, joined by “and”; a condition that tells them apart may be missing. Equal values may be shown once. About 2,000 (36%) of roughly 5,500 compounds were called active. Inconclusive results (about 18%) are left out. Rule as the data show it: active = normalized growth mostly below about 0.91 (no sharp cut-off); inconclusive = no clear call, values can overlap the other calls; inactive = mostly above about 0.92. Some of the results follow.

Assay: chemical genetic growth profiling, strain panel (AID 1159580);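 also: tested at 20 µM; growth read once vehicle control cultures reached saturation at 30 °C; 1 = growth at the plate median or of vehicle wells; lower values mean less growth of the strain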
Settings: growth OD

Measured: normalized growth

Nc1ccc(S(=O)(=O)Nc2ccnn2-c2ccccc2)cc1
inactive: S. cerevisiae deletion strains, locus YJR075W, strain HOC1, hits give low values 1.02 and 1.03 | S. cerevisiae deletion strains, locus YKL009W, strain mrt4, hits give low values 0.976 | S. cerevisiae deletion strains, locus YKL068W, hits give low values 1 | S. cerevisiae deletion strains, locus YKL085W, strain MDH1 (second series), hits give low values 0.999 | S. cerevisiae deletion strains, locus YKL085W, strain MDH1, hits give low values 0.999 | S. cerevisiae deletion strains, locus YKL160W, strain elf1, hits give low values 0.989 | S. cerevisiae deletion strains, locus YKL190W, strain CNB1, hits give low values 1.01 | S. cerevisiae deletion strains, locus YKR001C, strain vps1, hits give low values 0.992 | S. cerevisiae deletion strains, locus YKR026C, strain gcn3, hits give low values 0.965 | S. cerevisiae deletion strains, locus YKR091W, strain srl3, hits give low values 0.997 | S. cerevisiae deletion strains, locus YLL001W, strain dnm1, hits give low values 0.979 | S. cerevisiae deletion strains, locus YLL026W, hits give low values 0.997 | S. cerevisiae deletion strains, locus YLL041C, strain sdh2, hits give low values 0.986 | S. cerevisiae deletion strains, locus YLR027C, strain aat2, hits give low values 0.985 | S. cerevisiae deletion strains, locus YLR039C, strain RIC1, hits give low values 0.982 | S. cerevisiae deletion strains, locus YLR058C, strain SHM2, hits give low values 1.01 | S. cerevisiae deletion strains, locus YLR102C, strain apc9, hits give low values 0.99 | S. cerevisiae deletion strains, locus YLR113W, strain HOG1, hits give low values 0.998 | S. cerevisiae deletion strains, locus YLR221C, strain rsa3, hits give low values 0.986 | S. cerevisiae deletion strains, locus YLR258W, strain gsy2, hits give low values 0.998 | S. cerevisiae deletion strains, locus YLR262C, strain YPT6 (second series), hits give low values 0.885 | S. cerevisiae deletion strains, locus YLR262C, strain YPT6, hits give low values 0.993 | S. cerevisiae deletion strains, locus YLR268W, strain sec22, hits give low values 0.998 | S. cerevisiae deletion strains, locus YLR320W, strain mms22, hits give low values 1.03 | S. cerevisiae deletion strains, locus YLR330W, strain CHS5, hits give low values 1 | S. cerevisiae deletion strains, locus YLR342W, strain FKS1 (second series), hits give low values 0.983 | S. cerevisiae deletion strains, locus YLR342W, strain FKS1, hits give low values 1.01 | S. cerevisiae deletion strains, locus YLR357W, strain rsc2, hits give low values 1 | S. cerevisiae deletion strains, locus YLR370C, strain arc18, hits give low values 1.01 | S. cerevisiae deletion strains, locus YLR371W, strain rom2, hits give low values 0.99 | S. cerevisiae deletion strains, locus YLR384C, strain iki3, hits give low values 0.977 | S. cerevisiae deletion strains, locus YLR418C, strain cdc73, hits give low values 1.01 | S. cerevisiae deletion strains, locus YML016C, strain PPZ1, hits give low values 1.01 | S. cerevisiae deletion strains, locus YML032C, strain rad52, hits give low values 0.996 | S. cerevisiae deletion strains, locus YML120C, strain ndi1, hits give low values 0.99 | S. cerevisiae deletion strains, locus YML124C, strain tub3, hits give low values 1 | S. cerevisiae deletion strains, locus YMR058W, strain fet3, hits give low values 0.986 | S. cerevisiae deletion strains, locus YMR078C, strain ctf18, hits give low values 0.998 | S. cerevisiae deletion strains, locus YMR125W, strain sto1, hits give low values 0.954 | S. cerevisiae deletion strains, locus YMR129W, hits give low values 0.988 | S. cerevisiae deletion strains, locus YMR205C, strain PFK2, hits give low values 1.05 | S. cerevisiae deletion strains, locus YMR223W, strain ubp8, hits give low values 0.991 | S. cerevisiae deletion strains, locus YMR231W, strain pep5, hits give low values 0.997 | S. cerevisiae deletion strains, locus YMR263W, strain SAP30, hits give low values 1.03 | S. cerevisiae deletion strains, locus YMR307W, strain GAS1, hits give low values 0.943 and 0.968 | S. cerevisiae deletion strains, locus YNL067W, strain RPL9B, hits give low values 1.02 | S. cerevisiae deletion strains, locus YNL071W, strain lat1, hits give low values 0.993 | S. cerevisiae deletion strains, locus YNL128W, strain TEP1, hits give low values 0.995 | S. cerevisiae deletion strains, locus YNL175C, strain NOP13, hits give low values 1.01 | S. cerevisiae deletion strains, locus YNL183C, strain NPR1, hits give low values 0.899 | S. cerevisiae deletion strains, locus YNL197C, strain WHI3, hits give low values 1.01 | S. cerevisiae deletion strains, locus YNL209W, strain ssb2, hits give low values 0.994 | S. cerevisiae deletion strains, locus YNL224C, strain SQS1, hits give low values 1 | S. cerevisiae deletion strains, locus YNL233W, strain BNI4, hits give low values 1.02 | S. cerevisiae deletion strains, locus YNL248C, strain rpa49, hits give low values 0.957 | S. cerevisiae deletion strains, locus YNL250W, strain rad50, hits give low values 1 | S. cerevisiae deletion strains, locus YNL271C, strain bni1, hits give low values 0.993 | S. cerevisiae deletion strains, locus YNL298W, strain CLA4, hits give low values 1.01 | S. cerevisiae deletion strains, locus YNL307C, strain MCK1, hits give low values 0.99 | S. cerevisiae deletion strains, locus YNL322C, strain KRE1 (second series), hits give low values 1 | S. cerevisiae deletion strains, locus YNL322C, strain KRE1, hits give low values 1.01 and 1.02 | S. cerevisiae deletion strains, locus YNR049C, strain mso1, hits give low values 0.996 | S. cerevisiae deletion strains, locus YNR052C, strain pop2, hits give low values 0.981 | S. cerevisiae deletion strains, locus YOL006C, strain TOP1, hits give low values 1.07 | S. cerevisiae deletion strains, locus YOL012C, strain htz1 1.59 | S. cerevisiae deletion strains, locus YOL147C, strain pex11, hits give low values 1.01 | S. cerevisiae deletion strains, locus YOR001W, strain rrp6, hits give low values 0.969 | S. cerevisiae deletion strains, locus YOR061W, strain CKA2, hits give low values 1.01 | S. cerevisiae deletion strains, locus YOR069W, strain VPS5, hits give low values 1.01 | S. cerevisiae deletion strains, locus YOR070C, strain gyp1, hits give low values 0.997 | S. cerevisiae deletion strains, locus YOR080W, strain dia2, hits give low values 1 | S. cerevisiae deletion strains, locus YOR083W, strain WHI5 (second series), hits give low values 1.03 | S. cerevisiae deletion strains, locus YOR083W, strain WHI5, hits give low values 0.968 | S. cerevisiae deletion strains, locus YOR106W, strain vam3, hits give low values 0.977 | S. cerevisiae deletion strains, locus YOR136W, strain idh2, hits give low values 1 | S. cerevisiae deletion strains, locus YOR144C, strain elg1, hits give low values 1 | S. cerevisiae deletion strains, locus YOR184W, strain ser1, hits give low values 0.996 | S. cerevisiae deletion strains, locus YOR231W, strain MKK1, hits give low values 0.974 | S. cerevisiae deletion strains, locus YOR265W, strain rbl2, hits give low values 1 | S. cerevisiae deletion strains, locus YOR270C, strain vph1, hits give low values 0.997 | S. cerevisiae deletion strains, locus YOR290C, strain snf2, hits give low values 0.957 | S. cerevisiae deletion strains, locus YOR316C, strain cot1, hits give low values 0.994 | S. cerevisiae deletion strains, locus YPL051W, strain arl3, hits give low values 0.978 | S. cerevisiae deletion strains, locus YPL055C, strain LGE1, hits give low values 1.05 and 1.01 | S. cerevisiae deletion strains, locus YPL078C, strain atp4, hits give low values 0.963 | S. cerevisiae deletion strains, locus YPL106C, strain sse1, hits give low values 0.993 | S. cerevisiae deletion strains, locus YPL240C, strain hsp82, hits give low values 0.979 | S. cerevisiae deletion strains, locus YPL241C, strain CIN2, hits give low values 1.01 | S. cerevisiae deletion strains, locus YPL256C, strain CLN2, hits give low values 0.975 | S. cerevisiae deletion strains, locus YPR119W, strain clb2, hits give low values 0.997 | S. cerevisiae deletion strains, locus YPR141C, strain kar3, hits give low values 1 | S. cerevisiae deletion strains, locus YPR163C, strain tif3, hits give low values 1 | S. cerevisiae deletion strains, locus YPR167C, strain met16, hits give low values 0.991 | S. cerevisiae deletion strains, strain wtn01, hits give low values 1 | S. cerevisiae strains, strain wild type, hits give low values 1.01
